Assay [1] concerns the target Thyrotropin receptor (Homo sapiens) (UniProt P16473). Briefly: qHTS assay to identify small molecule agonists of the thyroid stimulating hormone receptor (TSHR) signaling pathway (AID 1224843; calls by dose curve; further: nearly all actives have a fitted effect of over 45% in size). The method, boiled down: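 Agonist-mode screen: TSHR HEK293 cells received test chemicals for half an hour at room temperature, then HTRF cAMP detection reagents for one hour prior to fluorescence measurement. Each chemical ran as a 15-concentration series, triplicated.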

Assay [2] can be described thus: qHTS assay to identify small molecule agonists of the hypoxia (HIF-1) signaling pathway - cell viability counter screen (AID 1224844; calls by dose curve; further: nearly all actives have a fitted effect of over 50% in size). A digest of the protocol: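 CellTiter-Glo luminescence read-out, 30 min RT, taken in the same wells as the beta-lactamase HRE reporter assay; HRE-bla ME-180 cells, 0.5% dialyzed FBS, 17 hr compound treatment at 37C, 5% CO2.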
Assay [3] can be described thus: qHTS assay to identify small molecule agonists of H2AX (AID 1224845; active means well fitted activation curve with a large enough effect in the signal ratio in the repeat runs, not every such curve was filed as active; the % refers to the signal ratio). A digest of the protocol:
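Wild-type CHO-K1 cells, plated overnight, exposed 3hr at 37C to 15 concentrations (0.76% DMSO final). Lysed, then HTRF anti-pH2AX (S139) cryptate and anti-H2AX-d2 antibodies, 24 hr room temperature; 665/620 nm emission read.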

Assay [4] is described as follows: qHTS assay to identify small molecule agonists of the hypoxia (HIF-1) signaling pathway (AID 1224846; active means well fitted activation curve with a large enough effect in the signal ratio in the repeat runs, not every such curve was filed as active; the % refers to the signal ratio). A digest of the protocol: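 Beta-lactamase FRET read-out (CCF4-AM substrate) from ME-180 cells carrying an HRE-driven bla reporter, after 17 hrs compound exposure at 37C/5% CO2. Cells were seeded at 2,000 per well in 0.5% dialyzed FBS medium and preincubated 5 hrs.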

Assay [5] in a line: qHTS assay to identify small molecule agonists of H2AX - cell viability counter screen (AID 1224847; calls by dose curve; further: top concentration of the series differs between compounds; nearly all actives have a fitted effect of over 30% in size). A digest of the protocol:
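For this counter screen, overnight-attached CHO-K1 cells received test compounds (15 concentrations, 0.76% DMSO final); 3 hr later at 37C, CellTiter-Glo reagent was added and luminescence recorded after 30 min at room temperature.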

Assay [6] can be described thus: qHTS RealTime-Glo MT Cell Viability Assay in HepG2 cells - 24 hour (AID 1224867). Further: nearly all actives have a fitted effect of over 50% in size. The method, boiled down: (§1)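 Compound treatment began 5 h after plating HepG2 cells (600/well) with NanoLuc luciferase and prosubstrate. Plates stayed at 37 C for 40 h; luminescence was captured at six time points, 0 h through 40 h.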
A short description of assay [7]: qHTS RealTime-Glo MT Cell Viability Assay in HEK293 cells - 32 hour (AID 1224868). Further: nearly all actives have a fitted effect of over 50% in size. Further: potency means the concentration at half of the fitted maximal effect. A digest of the protocol:
(§2)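 Quantitative high-throughput screen of the Tox21 10K library in HEK293: cells and RealTime-Glo reagents plated together, compound added at 5 h, luminescence monitored through 40 h at 37 C.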

Assay [8] in a line: A CellTox Green Cytotoxicity Assay to monitor cytotoxicity in HEK293 cells - 0 hour (AID 1224869). Further: nearly all actives have a fitted effect of over 50% in size. The method, boiled down:
(§3)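 Read-out: fluorescence of a cell-impermeant cyanine dye staining DNA of dead cells, proportional to cytotoxicity. HEK293, 600 cells/well with reagent, compound (23 nL DMSO) added after 5 h; reads at 0, 8, 16, 24, 32, 40 h.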

The nature of assay [9]: qHTS RealTime-Glo MT Cell Viability Assay in HepG2 cells - 40 hour (AID 1224870). Further: nearly all actives have a fitted effect of over 50% in size. The method, boiled down: (§4)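 HepG2 cells (600/well) mixed with RealTime-Glo MT reagent, settled 5 h at 37 C/5% CO2 before compound addition. Nonlytic NanoLuc luminescence from viable-cell prosubstrate reduction read repeatedly during 40 h treatment at 37 C.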
The nature of assay [10]: A CellTox Green Cytotoxicity Assay to monitor cytotoxicity in HEK293 cells - 40 hour (AID 1224871). Further: nearly all actives have a fitted effect of over 45% in size. The method, boiled down: as §3
A short description of assay [11]: qHTS RealTime-Glo MT Cell Viability Assay in HEK293 cells - 16 hour (AID 1224872). Further: nearly all actives have a fitted effect of over 50% in size. Further: potency means the concentration at half of the fitted maximal effect. A digest of the protocol:
as §2

Assay [12] in a line: qHTS RealTime-Glo MT Cell Viability Assay in HepG2 cells - 8 hour (AID 1224873). Further: nearly all actives have a fitted effect of over 55% in size. A digest of the protocol: as §4
The nature of assay [13]: qHTS RealTime-Glo MT Cell Viability Assay in HEK293 cells - 40 hour (AID 1224874). Further: nearly all actives have a fitted effect of over 50% in size. Further: potency means the concentration at half of the fitted maximal effect. The note with it: RealTime-Glo luminescence; max response: active compounds read low. The method, boiled down:
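Luminescence readout at each listed time point; HEK293, 600 cells/well, RealTime-Glo MT reagent added with cells; compounds pinned (23 nL in DMSO) after 5 h at 37 C; continuous culture at 37 C.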

Assay [14] in a line: A CellTox Green Cytotoxicity Assay to monitor cytotoxicity in HEK293 cells - 24 hour (AID 1224875). Further: nearly all actives have a fitted effect of over 45% in size. The method, boiled down:
as §3

Assay [15] in a line: A CellTox Green Cytotoxicity Assay to monitor cytotoxicity in HepG2 cells - 16 hour (AID 1224876). Further: nearly all actives have a fitted effect of over 45% in size. The method, boiled down:
(§5)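 HepG2, 600 cells/well premixed w/ CellTox Green; 5 h settle, 37 C/5% CO2; pintool cpd add (DMSO); 37 C, 40 h; fluorescence read at 0, 8, 16, 24, 32, 40 h.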

Assay [16] can be described thus: qHTS RealTime-Glo MT Cell Viability Assay in HepG2 cells - 32 hour (AID 1224877). Further: nearly all actives have a fitted effect of over 55% in size. A digest of the protocol:
as §1

Assay [17] in a line: A CellTox Green Cytotoxicity Assay to monitor cytotoxicity in HepG2 cells - 24 hour (AID 1224878). Further: nearly all actives have a fitted effect of over 45% in size. A digest of the protocol:
as §5

Assay [18] is described as follows: A CellTox Green Cytotoxicity Assay to monitor cytotoxicity in HepG2 cells - 40 hour (AID 1224879). Further: nearly all actives have a fitted effect of over 40% in size. A digest of the protocol:
as §5

The nature of assay [19]: qHTS assay to identify small molecule antagonists of the estrogen related receptor (ERR) signaling pathway from Tox21 library (AID 1224848). Further: nearly all actives have a fitted effect of over 50% in size. A digest of the protocol: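 Quantitative high-throughput format: ERR reporter cells (2,000/well) pre-incubated 6 h, treated 18 h at 37 C with compounds in DMSO alongside positive and negative controls, then read by ONE-Glo luminescence.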

Assay [20] can be described thus: qHTS assay to identify small molecule agonists of the estrogen related receptor (ERR) signaling pathway from Tox21 library (AID 1224849; calls by dose curve; further: nearly all actives have a fitted effect of over 15% in size). To be noted: ERR reporter cell line, ONE-Glo luciferase, 18 h; at 92.4 µM (top of the series) unless noted. The method, boiled down:
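Luminescence readout (ONE-Glo, 30 min RT) after 18 h compound exposure at 37 C of NTP-supplied ERR reporter cells; cells were plated 6 h before compound addition by pin tool.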

These results are taken from PubChem BioAssay (Tox21).

Values without a mark were called inactive. Records with an inconclusive call do not appear. The source made the active and inactive calls. Unless noted, the call rests on the fitted dose curve; in most records, active means well fitted curve in the direction sought with a large enough effect in the repeat runs; inconclusive means weak or mixed curves; inactive means no such curve, though single readings can be large; an effect the other way counts as inactive or inconclusive.
On the % scale 0 is the no-effect control and ±100 the full control effect.

Chain of Thyrotropin receptor (Homo sapiens) (P16473 whole entry, looked up): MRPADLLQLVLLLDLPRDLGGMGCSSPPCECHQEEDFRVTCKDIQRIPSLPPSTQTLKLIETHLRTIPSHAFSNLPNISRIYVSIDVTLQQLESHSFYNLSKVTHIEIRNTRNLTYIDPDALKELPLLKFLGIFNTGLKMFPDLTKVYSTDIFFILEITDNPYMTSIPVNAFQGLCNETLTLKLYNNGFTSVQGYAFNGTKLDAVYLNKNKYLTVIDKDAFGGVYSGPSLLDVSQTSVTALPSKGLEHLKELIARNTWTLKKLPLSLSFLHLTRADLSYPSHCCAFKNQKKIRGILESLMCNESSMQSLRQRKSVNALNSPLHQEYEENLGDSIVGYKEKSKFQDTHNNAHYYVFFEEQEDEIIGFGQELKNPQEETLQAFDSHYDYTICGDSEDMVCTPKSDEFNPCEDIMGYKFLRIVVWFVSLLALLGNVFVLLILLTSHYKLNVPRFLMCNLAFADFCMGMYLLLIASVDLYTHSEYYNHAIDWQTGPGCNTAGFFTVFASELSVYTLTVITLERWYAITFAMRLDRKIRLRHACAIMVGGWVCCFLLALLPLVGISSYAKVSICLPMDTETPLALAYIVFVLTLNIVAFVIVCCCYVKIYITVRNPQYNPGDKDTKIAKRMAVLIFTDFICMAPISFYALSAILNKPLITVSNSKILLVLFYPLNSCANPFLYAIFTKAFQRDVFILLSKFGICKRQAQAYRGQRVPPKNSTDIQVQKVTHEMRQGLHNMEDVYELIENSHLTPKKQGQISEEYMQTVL

In the case of `O=C(CCN1CCN(CCO)CC1)N1c2ccccc2Sc2ccc(C(F)(F)F)cc21`, the Potency result in assay [1], in assay [5], in assay [7], in assay [10], in [11] and in [18] was “inactive” throughout. For the same compound, the compound was called inactive in assay [2], in assay [3], in assay [4], in [6], in [8] and in assay [9]. In addition, the call in assay [12], in assay [14], in assay [15], in assay [16] and in assay [17] was inactive. For the same compound, the max response in [13] is -11.6%.
Turning to `C=COCCOCCOCCOC=C`, the Potency result in assay [1], in [5], in assay [7], in assay [11] and in assay [18] was “inactive” in each case. For the same compound, the compound was called inactive in assay [2], in assay [3], in assay [4], in assay [8], in assay [9] and in assay [12]. Moreover, the compound was called inactive in assay [14], in assay [15] and in [17]. In assay [13], the max response is 1.1%.
As for `NCCN1CCOCC1`, the Potency entry in assay [1], in [5], in assay [7], in [10], in [11] and in assay [18] was “inactive” throughout. Also, the compound was classed as inactive in assay [2], in assay [3], in assay [4], in assay [6], in assay [8] and in assay [12]. Also, the call in [14], in [15], in [16] and in assay [17] was inactive. The max response in [13] is 1.04%.
In the case of `CCCCCOC(=O)CCC`, the Potency entry in assay [1], in assay [19], in assay [7], in [10], in assay [11] and in assay [18] was “inactive” each time. In addition, the result in assay [2], in [3], in assay [4], in assay [6], in assay [8] and in assay [9] was inactive. In addition, the call in assay [12], in assay [14], in assay [15], in [16] and in assay [17] was inactive. The activity change, positive = activation in assay [20] was 10.4%. The max response in assay [13] is -0.243%.
With `CCCCCCCCCC(C)=O`, the Potency entry in [1], in assay [5], in assay [7], in assay [10], in assay [11] and in assay [18] was “inactive” in each case. Moreover, the compound was called inactive in assay [2], in assay [3], in [4], in assay [6], in assay [8] and in assay [9]. The outcome in assay [12], in assay [14], in assay [15] and in [16] was inactive. Further, the max response in assay [13] is 10.3%.
In the case of `CC(C)C(=O)OCc1cccc(OC(=O)[C@@H]2N3C(=O)[C@@H](NC(=O)Cc4ccccc4)[C@H]3SC2(C)C)c1`, the Potency result in assay [1], in assay [5], in assay [7], in [10], in assay [11] and in [18] was “inactive” each time. Also, the compound was classed as inactive in assay [2], in assay [3], in assay [4], in assay [6], in assay [8] and in assay [9]. The compound was called inactive in assay [12], in assay [14], in [15], in [16] and in assay [17]. Also, in [13], the max response is 0.269%.
Consider `NS(=O)(=O)c1cc2c(cc1Cl)CN(C1CCCCC1)C2=O`, for which the Potency entry in assay [1], in assay [5], in assay [10] and in [18] was “inactive” throughout. Besides, the compound was classed as inactive in [2], in assay [3], in assay [4], in assay [6], in assay [8] and in [9]. The call in assay [12], in assay [14], in assay [15], in [16] and in assay [17] was inactive. Also, the results for the Potency in assay [7], in assay [11] and in assay [13] were 9.52 µM (active), 10.7 µM (active) and 9.52 µM (active), respectively.
